# Measured values taken from PubChem BioAssay AID463173 (ICCB-Longwood Screening Facility, Harvard Medical School, 2010).
# The campaign covered roughly 52,000 compounds. About 4,300 (8.3%) were called active. Rule as the data show it: active = survival mostly below about 52% (no sharp cut-off); inactive = mostly above about 56%. What follows is part of a selection rich in actives, with near analogues and random picks from the rest.
# Tested on: DeltatarO mutant
# Assay: growth inhibition of S. aureus wild type versus tarO mutant, primary screen, teichoic acid synthesis inhibitors, RN4220, OD600 (AID 463173)
# Details: OD600, 18 h, hits give low values, screened at 18.75 µg/mL (by protocol)
row,SMILES,survival
1,Cc1ccc(NC(=O)c2ccc(CN3CC(=O)N4CCCCC4C3=O)cc2)cc1C (centres undefined),77% (inactive)
2,CC1CCCN(C(=O)CCS(=O)(=O)c2cc3c(cc2Cl)NC(=O)CO3)C1 (centres undefined),84% (inactive)
3,Cc1ccc2cc3cc(C(=O)N4CCN(c5ccccc5)CC4)oc3nc2c1,61% (inactive)
4,Cc1nn(-c2ccccc2)c2sc(C(=O)Nc3cccc(Cl)c3)cc12,2% (active)
5,CCCc1c(C)c2ccc(O)c(CN3CCN(c4ccc(F)cc4)CC3)c2oc1=O,52% (inactive)
6,Cc1cc(Nc2ccc(F)cc2)n2c(nc3ccccc32)c1C#N,89% (inactive)
7,Cc1cccc2cc(CN(C(=O)c3ccco3)C3CCCC3)c(=O)[nH]c12,51% (inactive)
8,O=C(CSc1cn(CC(=O)N2CCCC2)c2ccccc12)Nc1ccccc1C(F)(F)F,66% (inactive)
9,O=C(Cc1ccccc1)Nc1sc2c(c1C(=O)Nc1ccc(Cl)cc1)CCCC2,47% (inactive)
10,Cc1ccc(NC(=O)Nc2cccs2)c(C)c1,91% (inactive)
11,Cc1cc(O)c(-c2ccnc3cc(-c4ccccc4)nn23)cc1Cl,114% (inactive)
12,O=C(CCSCc1ccccc1Cl)NCCc1ccccc1,71% (inactive)
13,Cc1cccc(CNC(=O)CCCN2C(=O)CCn3nc(-c4cn(C)c5ccccc45)cc32)c1,-5% (active)
14,CCCCCSc1ncnc2c1sc1nc(N3CCOCC3)c3c(c12)CCCC3,69% (inactive)
15,c1ccc(Oc2ccc(N=NN3CCCCC3)cc2)cc1,74% (inactive)
16,Cn1c(=O)cc(SCC(=O)NCc2ccc(F)cc2)c2cc(Cl)ccc21,88% (inactive)
17,Cc1ccc(N(CC(C)C)S(=O)(=O)c2nnc(NC(=O)c3cccs3)s2)cc1,34% (active)
18,COc1cc(OC)c(NC(=O)C2CCCN(c3ncnc4c3nc3n4CCCCC3)C2)cc1Cl (centres undefined),122% (inactive)
19,Cc1cc(C)c2c(CC(=O)Nc3cc(C(F)(F)F)ccc3Cl)coc2c1,66% (inactive)
20,CCc1ccc(C(=O)c2cn(CC(=O)Nc3ccc4c(c3)OCCO4)c3ccc(CC)cc3c2=O)cc1,72% (inactive)
21,CCSc1ncc(Cl)c(C(=O)N(Cc2ccc(C(C)(C)C)cc2)C2CCS(=O)(=O)C2)n1 (centres undefined),42% (active)
22,COc1ccccc1N1CCN(C(=O)CNS(=O)(=O)c2ccc(Br)s2)CC1,116% (inactive)
23,COc1ccccc1-c1nc2c(c(SCC(=O)Nc3ccccc3F)n1)Cc1c(CO)cnc(C)c1O2,88% (inactive)
24,CC(C)c1ccc(C2c3c(-c4ccccc4O)n[nH]c3C(=O)N2CCc2ccccc2)cc1 (centres undefined),50% (inactive)

row,SMILES,survival
1,COc1ccccc1NC(=O)CN1C(=O)C(c2ccc(F)cc2)=NC12CCCCC2,72% (inactive)
2,CCOC(=O)c1oc2ccccc2c1CN(C)CCc1ccccc1,70% (inactive)
3,COc1ccc2c(c1)sc1ncc(C(=O)NCc3ccccc3F)c(=O)n12,101% (inactive)
4,Cc1ccc2c(c1)cc1c(=O)n(CC(=O)N3CCCCC3)nc(C)n12,90% (inactive)
5,CCOC(=O)c1noc2ncn(CC(=O)Nc3ccccc3OC)c(=O)c12,118% (inactive)
6,CCc1ccccc1NC(c1nnc(-c2cccc(F)c2)o1)c1ccc(F)cc1Cl (centres undefined),96% (inactive)
7,COc1cccc(C(=O)Nc2c(C(=O)Nc3ccc(F)cc3)oc3ccccc23)c1OC,60% (inactive)
8,COC(=O)c1cnc(N2CCN(c3ccc(OC)cc3)CC2)c2ccccc12,62% (inactive)
9,COc1ccc(-c2cc(C(F)(F)F)n3nc(C)c(-c4ccccc4)c3n2)cc1OC,69% (active)
10,CCc1ccc(OCCCSc2nc(-c3ccc(C(C)(C)C)cc3)nc3cc(=O)[nH]n23)cc1,80% (inactive)
11,CCc1nn(C(C)C(=O)N2CCN(c3ccccc3)CC2)c(=O)c2cc3occc3n12 (centres undefined),82% (inactive)
12,CCc1ccc(Cn2c(CNS(=O)(=O)c3ccc(F)c(Cl)c3)nc3cccnc32)cc1,20% (active)
13,COc1ccc(S(=O)(=O)NCC(c2ccc(N(C)C)cc2)N2CCc3ccccc32)cc1 (centres undefined),78% (inactive)
14,COc1ccc(CNc2ccc3cc(S(=O)(=O)N4CCCCC4)ccc3n2)cc1,79% (inactive)
15,COCCCNC(=O)c1nn(-c2ccc(C)cc2)nc1CO,82% (inactive)
16,CCc1ccc(CNC(=O)c2nn(-c3ccc(OC)c(Cl)c3)c(=O)c3c2c2ccccc2n3C)cc1,104% (inactive)
17,Cc1ccc(CNc2ccc(-c3nc(-c4ccco4)no3)cc2[N+](=O)[O-])cc1,53% (inactive)
18,O=C(c1ccc(Cl)cc1)n1nc(-c2cccnc2)nc1NCc1ccc(F)cc1,43% (active)
19,COc1ccccc1N1CCN(C(=O)c2cnc(N3CCOCC3)c3ccccc23)CC1,78% (inactive)
20,O=S(=O)(Nc1cccc(C(F)(F)F)c1)c1ccc(-c2cnc(C3CC3)o2)cc1,91% (inactive)
21,COc1ccc(NC(=O)c2cc(C3CC3)nc3c2c(C)nn3-c2ccccc2)c(OC)c1,37% (active)
22,O=C1OC(Nc2ccccc2C(F)(F)F)c2ccccc21 (centres undefined),45% (inactive)
23,Cc1sc2c(c1C)c(=O)n(CCc1ccccc1)c(=O)n2Cc1ccccc1Cl,103% (inactive)
24,CCN(CC)CCn1c(=N)n(CCOc2ccccc2Cl)c2ccccc21,59% (inactive)

row,SMILES,survival
1,O=C(NCCn1cc(SCc2ccc(C(F)(F)F)cc2)c2ccccc21)c1cccs1,95% (inactive)
2,CCOc1ccc(CC(=O)NCC(c2cccs2)S(=O)(=O)c2ccc(F)c(C)c2)cc1 (centres undefined),67% (inactive)
3,Cc1cccc(CN2C(=O)c3ccccc3Sc3ccc(C(=O)NCc4cccs4)cc32)c1,93% (inactive)
4,O=C1C2CCCC1C(c1ccc3c(c1)OCO3)NC2c1ccc2c(c1)OCO2 (centres undefined),58% (inactive)
5,O=C(Nc1cccc(C(F)(F)F)c1)C1CCN(S(=O)(=O)c2cccs2)CC1,39% (active)
6,O=C(CCn1cccn1)Nc1ccc(Br)cc1F,93% (inactive)
7,CCCNC(=O)N1CCc2cc(OC)c(OC)cc2C1c1cc2cc3c(cc2[nH]c1=O)OCO3 (centres undefined),91% (inactive)
8,Cc1cc(/C=C(\C#N)C(=O)N2CCc3ccccc3C2)c(C)n1C,87% (inactive)
9,Cc1nn(C(=O)c2ccc(Cl)cc2)c(C)c1Sc1ccc(Cl)cc1,51% (active)
10,O=C(Nc1cccc(-n2cnnn2)c1)c1ccccc1,95% (inactive)
11,CC(C)OCCCNC(=O)CCCn1c(SCC(N)=O)nc2c(sc3ccccc32)c1=O,88% (inactive)
12,COC(=O)c1c(SCC(=O)Nc2cccc(C(F)(F)F)c2)[nH]c2ccccc2c1=O,82% (inactive)
13,O=C(NCc1ccco1)C(c1ccccc1)N(CCc1ccccc1)C(=O)Cn1nnc2ccccc21 (centres undefined),99% (inactive)
14,O=C1C2C(C(=O)N1CC1CCCO1)C1C=CC2C12CC2 (centres undefined),80% (inactive)
15,COc1cccc(CNC(=O)CSC2=Nc3ccccc3C3=NC(C)C(=O)N23)c1OC (centres undefined),124% (inactive)
16,CCOc1ccc(S(=O)(=O)c2cc3cccc(OCC)c3oc2=O)cc1,100% (inactive)
17,CCNC(=O)C1CCCN(c2nn3cc(-c4ccc(C)cc4)nc3s2)C1 (centres undefined),74% (inactive)
18,Fc1ccc(CNc2ccc(N3CCCC3)cc2)cc1,97% (inactive)
19,COc1ccc(OC)c(CNC(=O)Cc2ccc(NC(=O)N3CCCCc4ccccc43)cc2)c1,99% (inactive)
20,CCOC(=O)c1c(NC(=O)/C=C/c2ccc(C)cc2)sc(C(C)=O)c1C,79% (inactive)
21,C=Cc1ccc(CSc2nnc(C)n3c2cc2occc23)cc1,42% (active)
22,O=C(CCSCc1ccc(Cl)cc1)NCCc1ccccc1,-5% (active)
23,CCOc1ccc(S(=O)(=O)N(CC(=O)NCCc2ccc(OC)cc2)c2ccccc2)cc1,92% (inactive)
24,CC1=CC(C)(C)N(C(=O)Cc2ccccc2)c2ccccc21,115% (inactive)

row,SMILES,survival
1,COc1ccc(C)cc1NC(=O)Nc1cc(C(=O)NCc2ccc(C)cc2)ccc1N1CCCC1,82% (inactive)
2,CCN(c1cc(C)cc(C)c1)S(=O)(=O)c1nnc(NC(=O)c2ccccc2C)s1,49% (inactive)
3,CCCCCSc1nnc2c(n1)OC(c1ccc(C)s1)N(C(C)=O)c1ccccc1-2 (centres undefined),45% (active)
4,Oc1c(Br)cc(Br)cc1-c1nc2ccccc2s1,126% (inactive)
5,COC(=O)c1cnn(-c2ccc(C(=O)Nc3ccc(OC(F)(F)F)cc3)cc2)c1N,25% (active)
6,Cc1ccc(CCNC(=O)CCCn2c(=O)c3ccccc3n(Cc3ccccc3C)c2=O)cc1,88% (inactive)
7,Cc1ccc(-n2c(-c3cccc(C)c3)nc3c(cnn3-c3ccccc3)c2=O)cc1,19% (active)
8,CCCN(CCC)c1cc(C)nc2nc(-c3ccc(C(C)(C)C)cc3)nn12,103% (inactive)
9,CCN1c2ccccc2-c2nc(SCC(=O)Nc3cc(C)c(Cl)cc3OC)ncc2S1(=O)=O,91% (inactive)
10,CSc1ncc(C(=O)Nc2ccc(F)cc2F)c(-c2ccccc2)n1,71% (inactive)
11,CN(C)C(=O)c1c(N)no[n+]1[O-],56% (active)
12,Cc1nc(-c2ccc(S(=O)(=O)NCc3ccc(N(C)C)cc3)cc2)co1,83% (inactive)
13,Cc1ccc(NS(=O)(=O)c2ccc3nc(-c4ccccc4)[nH]c3c2)c(Br)c1,79% (inactive)
14,CC1=C(C(=O)Nc2ccccc2C)C(c2ccccn2)n2ncnc2N1 (centres undefined),94% (inactive)
15,CCCCCSc1nc2sc3c(c2c(=O)n1-c1ccc(OC)cc1)CCN(C(C)=O)C3,-18% (active)
16,CCc1ccc2oc(C(=O)NCc3ccccc3)cc(=O)c2c1,66% (inactive)
17,COc1cccc(CNC(=O)CSc2nc(=O)[nH]c3c2CCCC3)c1,85% (inactive)
18,CC(C)(C)c1ccc(C(=O)Nc2cc(-c3nc4ccccc4o3)ccc2Cl)cc1,13% (active)
19,COc1cc(CNCCSc2nnnn2C)cc(Cl)c1OCc1ccccc1,44% (active)
20,COc1ccc(Cl)cc1NC(=O)CCS(=O)(=O)c1cccc2nonc12,146% (inactive)
21,CCN1CCC(N(Cc2ccc(F)cc2)C(=O)Nc2cc(Cl)ccc2C(=O)OC)CC1,85% (inactive)
22,CCOC(=O)c1ccc(OC(=O)c2cn(-c3cccc(OC)c3)c(=O)c3ccccc23)cc1,85% (inactive)
